# Results as given in ChEMBL document CHEMBL1961873, “Compounds: GSK PKIS; Assays: Nanosyn kinase panel” (2012).
# Values joined by “and” are separate entries in the source; they are usually repeats but may differ in a detail not shown here. Equal values may be shown once.
# Biological target: T1, Mitogen-activated protein kinase kinase kinase kinase 2 (Homo sapiens) (UniProt Q12851)
# T1 sequence (whole entry): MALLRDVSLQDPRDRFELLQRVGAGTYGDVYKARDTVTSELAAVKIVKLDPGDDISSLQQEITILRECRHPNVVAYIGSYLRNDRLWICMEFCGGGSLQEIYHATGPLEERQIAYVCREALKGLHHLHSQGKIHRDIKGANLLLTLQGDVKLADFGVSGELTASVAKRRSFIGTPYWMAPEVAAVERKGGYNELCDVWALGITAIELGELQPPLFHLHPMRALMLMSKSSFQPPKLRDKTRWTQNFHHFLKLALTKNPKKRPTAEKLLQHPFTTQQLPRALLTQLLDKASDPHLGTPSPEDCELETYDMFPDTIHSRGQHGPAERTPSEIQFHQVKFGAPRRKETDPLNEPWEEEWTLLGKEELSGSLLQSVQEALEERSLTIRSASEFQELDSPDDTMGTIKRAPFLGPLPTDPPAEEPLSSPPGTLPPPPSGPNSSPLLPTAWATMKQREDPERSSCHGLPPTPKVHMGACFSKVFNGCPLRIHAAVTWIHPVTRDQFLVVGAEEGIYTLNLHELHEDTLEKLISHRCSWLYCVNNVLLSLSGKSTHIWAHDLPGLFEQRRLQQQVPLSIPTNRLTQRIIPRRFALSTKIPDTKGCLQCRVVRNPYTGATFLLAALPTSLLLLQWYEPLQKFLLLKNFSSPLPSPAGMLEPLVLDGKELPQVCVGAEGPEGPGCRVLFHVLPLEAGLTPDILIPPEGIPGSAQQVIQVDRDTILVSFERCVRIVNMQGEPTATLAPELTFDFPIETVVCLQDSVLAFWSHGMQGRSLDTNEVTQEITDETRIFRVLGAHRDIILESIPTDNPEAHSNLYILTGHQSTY
# Details: at 0.1 µM
row,SMILES,inhibition
1,CNC(=O)c1cncc(/C=C/c2ccccc2C)c1,0.94%
2,CC(C)c1ccc(-c2cc(-c3c[nH]nc3-c3ccccn3)ccn2)cc1,1.5%
3,Fc1cccc(COc2ccc(Nc3ncncc3C#Cc3ccccc3)cc2Cl)c1,0.81%
4,NS(=O)(=O)c1ccc(N/N=C2\C(=O)Nc3cccc(CCc4ccncc4)c32)cc1,1.75%
5,CCn1c(-c2nonc2N)nc2cncc(C(=O)NCCNC)c21,0.67%
6,CS(=O)(=O)CCNCc1ccc(-c2ccc3ncnc(Nc4ccc(OCc5cccc(C(F)(F)F)c5)cc4)c3c2)o1,-0.93%
7,Cc1cc(O)cc(C)c1/C=C/c1cncc(C(=O)OC(C)(C)C)c1,2.5%
8,O=C(O[C@H]1CN[C@H](C#Cc2cc3ncnc(Nc4ccc(OCc5cccc(F)c5)c(Cl)c4)c3s2)C1)N1CCOCC1,1.53%
9,c1ccc(-c2n[nH]cc2-c2ccnc(-c3ccc(OCCn4ccnc4)cc3)c2)nc1,3.67%
10,c1cnn2ncc(-c3ccnc(NCCCN4CCOCC4)n3)c2c1,-0.2%
11,O=C(O[C@H]1CN[C@H](C#Cc2cc3ncnc(Nc4ccc5c(ccn5Cc5cc(F)ccc5F)c4)c3s2)C1)N1CCOCC1,1.18%
12,O=C(O[C@H]1CN[C@H](C#Cc2cc3ncnc(Nc4ccc5c(cnn5Cc5ccccc5)c4)c3s2)C1)N1CCOCC1,0.52%
13,COc1ccc(Nc2ncc(-c3ccccc3)o2)cc1OC,3.92%
14,CC1=C(C(=O)Nc2ccc3[nH]nc(C)c3c2)C(c2ccc(C(F)(F)F)cc2)CC(=O)N1 (configuration not stated),0.76%
15,Cn1c(-c2nonc2N)nc2cnccc21,0.8%
16,CCS(=O)(=O)c1ccc(OC)c(Nc2ncc(-c3cccc(F)c3)o2)c1,1.31%

row,SMILES,inhibition
1,Cc1nnc(-c2cccc(-c3ccc(C(=O)NCC4CC4)cc3)c2)o1,1.46%
2,COc1cc2c(cc1Nc1nc(Nc3cccc(F)c3C(N)=O)c3cc[nH]c3n1)N(C(=O)CN1CCN(C(C)C)CC1)CC2,1.69%
3,COc1cc(N2CCN(C(C)C)CC2)ccc1Nc1nc(Nc2cccc(F)c2C(=O)O)c2cc[nH]c2n1,0.91%
4,NC(=O)c1ccc2c(-c3ccnc(NCCCO)n3)c(-c3ccc(F)cc3)nn2c1,1.47%
5,COc1ccccc1-c1cc(/C=C2\C(=O)Nc3ncc(Br)cc32)cc(Br)c1O,0.42%
6,COC(=O)Nc1nc2ccc(Oc3ccc(NC(=O)Nc4cc(C(F)(F)F)ccc4F)cc3)cc2s1,10.7%
7,CN1CCC(C(=O)Nc2n[nH]c3nc(-c4ccc(O)cc4)c(Br)cc23)CC1,4.77% and 3.87%
8,CCOc1ccc2c(-c3ccnc(Nc4cc(OC)cc(C(F)(F)F)c4)n3)cnn2n1,0.08%
9,CC1=C(C(=O)Nc2ccc3[nH]ncc3c2)C(c2ccc(F)cc2)N=C(c2ccc(C(F)(F)F)nc2)N1 (configuration not stated),1.59%
10,Nc1ncnc2occ(-c3ccc(NC(=O)Nc4cc(C(F)(F)F)ccc4F)cc3)c12,35.8% and 34.4%
11,CCS(=O)(=O)c1ccc(OC)c(Nc2ncc(-c3cccc(C(C)=O)c3)o2)c1,-0.26%
12,FC(F)(F)CNc1nccc(-c2cnn3ncccc23)n1,-0.83%
13,CN(C)CCNC(=O)Nc1ccc(N(C)c2ccnc(Nc3ccc(CS(C)(=O)=O)cc3)n2)cc1,0.59%
14,Nc1nccc(-c2c(-c3ccc(F)cc3)ncn2C2CCNCC2)n1,-0.37% and 2%
15,CN1CCC(n2cnc(-c3ccc(F)cc3)c2-c2ccnc(NCCO)n2)CC1,1.01%

# Biological target: T1, Mitogen-activated protein kinase kinase kinase kinase 2 (Homo sapiens)
# Details: at 1 µM
row,SMILES,inhibition
1,CNC(=O)c1cncc(/C=C/c2ccccc2C)c1,2.16%
2,CC(C)c1ccc(-c2cc(-c3c[nH]nc3-c3ccccn3)ccn2)cc1,3.27%
3,Fc1cccc(COc2ccc(Nc3ncncc3C#Cc3ccccc3)cc2Cl)c1,0.54%
4,NS(=O)(=O)c1ccc(N/N=C2\C(=O)Nc3cccc(CCc4ccncc4)c32)cc1,3.46%
5,CCn1c(-c2nonc2N)nc2cncc(C(=O)NCCNC)c21,3.62%
6,CS(=O)(=O)CCNCc1ccc(-c2ccc3ncnc(Nc4ccc(OCc5cccc(C(F)(F)F)c5)cc4)c3c2)o1,2.32%
7,Cc1cc(O)cc(C)c1/C=C/c1cncc(C(=O)OC(C)(C)C)c1,7.97%
8,O=C(O[C@H]1CN[C@H](C#Cc2cc3ncnc(Nc4ccc(OCc5cccc(F)c5)c(Cl)c4)c3s2)C1)N1CCOCC1,0.84%
9,c1ccc(-c2n[nH]cc2-c2ccnc(-c3ccc(OCCn4ccnc4)cc3)c2)nc1,7.08%
10,c1cnn2ncc(-c3ccnc(NCCCN4CCOCC4)n3)c2c1,1.94%
11,O=C(O[C@H]1CN[C@H](C#Cc2cc3ncnc(Nc4ccc5c(ccn5Cc5cc(F)ccc5F)c4)c3s2)C1)N1CCOCC1,2.82%
12,O=C(O[C@H]1CN[C@H](C#Cc2cc3ncnc(Nc4ccc5c(cnn5Cc5ccccc5)c4)c3s2)C1)N1CCOCC1,2.14%
13,COc1ccc(Nc2ncc(-c3ccccc3)o2)cc1OC,14.3%
14,CC1=C(C(=O)Nc2ccc3[nH]nc(C)c3c2)C(c2ccc(C(F)(F)F)cc2)CC(=O)N1 (configuration not stated),3.74%
15,Cn1c(-c2nonc2N)nc2cnccc21,6.6%
16,CCS(=O)(=O)c1ccc(OC)c(Nc2ncc(-c3cccc(F)c3)o2)c1,8.13%

row,SMILES,inhibition
1,Cc1nnc(-c2cccc(-c3ccc(C(=O)NCC4CC4)cc3)c2)o1,3.14%
2,COc1cc2c(cc1Nc1nc(Nc3cccc(F)c3C(N)=O)c3cc[nH]c3n1)N(C(=O)CN1CCN(C(C)C)CC1)CC2,11.3%
3,COc1cc(N2CCN(C(C)C)CC2)ccc1Nc1nc(Nc2cccc(F)c2C(=O)O)c2cc[nH]c2n1,3.18%
4,NC(=O)c1ccc2c(-c3ccnc(NCCCO)n3)c(-c3ccc(F)cc3)nn2c1,7.29%
5,COc1ccccc1-c1cc(/C=C2\C(=O)Nc3ncc(Br)cc32)cc(Br)c1O,5.34%
6,COC(=O)Nc1nc2ccc(Oc3ccc(NC(=O)Nc4cc(C(F)(F)F)ccc4F)cc3)cc2s1,28.6%
7,CN1CCC(C(=O)Nc2n[nH]c3nc(-c4ccc(O)cc4)c(Br)cc23)CC1,24.7% and 19.9%
8,CCOc1ccc2c(-c3ccnc(Nc4cc(OC)cc(C(F)(F)F)c4)n3)cnn2n1,2.69%
9,CC1=C(C(=O)Nc2ccc3[nH]ncc3c2)C(c2ccc(F)cc2)N=C(c2ccc(C(F)(F)F)nc2)N1 (configuration not stated),2.35%
10,Nc1ncnc2occ(-c3ccc(NC(=O)Nc4cc(C(F)(F)F)ccc4F)cc3)c12,66.3% and 65.5%
11,CCS(=O)(=O)c1ccc(OC)c(Nc2ncc(-c3cccc(C(C)=O)c3)o2)c1,3.22%
12,FC(F)(F)CNc1nccc(-c2cnn3ncccc23)n1,1.5%
13,CN(C)CCNC(=O)Nc1ccc(N(C)c2ccnc(Nc3ccc(CS(C)(=O)=O)cc3)n2)cc1,2.02%
14,Nc1nccc(-c2c(-c3ccc(F)cc3)ncn2C2CCNCC2)n1,4.6% and 3.83%
15,CN1CCC(n2cnc(-c3ccc(F)cc3)c2-c2ccnc(NCCO)n2)CC1,1.59%
